In PubChem BioAssay (EPA / NIEHS):
Inconclusive results are not listed. The source made the active and inactive calls. How the source made its calls, unless noted: active means hit-call score of the fitted dose curve at least 0.9, where 1 is the maximum; inconclusive means response in the unintended direction; inactive means score below 0.9.

How the values were obtained:
[1] = biological target: human Retinoic Acid Receptor gamma (RARg), RARG (gene 5916) (UniProt P13631); assay: ATG_RARg_TRANS: Attagene TRANS-FACTORIAL HepG2 Assay for human Retinoic Acid Receptor gamma (RARg) (AID 2283009)
Sequence of human Retinoic Acid Receptor gamma (RARg), RARG (gene 5916) (P13631 whole entry, looked up, the tested form may be a part): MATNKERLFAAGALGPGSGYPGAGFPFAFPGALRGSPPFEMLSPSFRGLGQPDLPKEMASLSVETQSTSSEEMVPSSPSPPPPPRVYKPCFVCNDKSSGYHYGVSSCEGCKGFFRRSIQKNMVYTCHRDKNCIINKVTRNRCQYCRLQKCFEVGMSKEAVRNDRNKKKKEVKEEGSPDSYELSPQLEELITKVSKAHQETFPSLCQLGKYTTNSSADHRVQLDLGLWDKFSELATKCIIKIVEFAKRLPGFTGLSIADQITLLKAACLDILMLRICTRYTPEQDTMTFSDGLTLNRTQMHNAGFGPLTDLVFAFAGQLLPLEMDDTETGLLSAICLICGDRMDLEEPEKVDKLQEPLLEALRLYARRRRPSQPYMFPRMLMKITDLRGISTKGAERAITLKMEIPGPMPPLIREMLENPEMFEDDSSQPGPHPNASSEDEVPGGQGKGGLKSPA
Method in brief: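 Readout: reporter transcript levels via RT-PCR, 6-FAM primer-extension labelling, HpaI digestion and capillary electrophoresis. Cells: HepG2 carrying transfected RARg-GAL4 chimera plus UAS reporter set. Dosing 24 h; DMSO negative control.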

[2] = biological target: Estrogen receptor beta (Homo sapiens) (UniProt Q92731); assay: OT_ER_ERbERb_0480: Odyssey Thera (OT) 8-hour HEK293T Protein-Complementation Assay for Estrogen Receptor-beta/-beta Homodimer (AID 2283357);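 further: active means signal gain over DMSO baseline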
Sequence of Estrogen receptor beta (Homo sapiens) (Q92731 whole entry, looked up, the tested form may be a part): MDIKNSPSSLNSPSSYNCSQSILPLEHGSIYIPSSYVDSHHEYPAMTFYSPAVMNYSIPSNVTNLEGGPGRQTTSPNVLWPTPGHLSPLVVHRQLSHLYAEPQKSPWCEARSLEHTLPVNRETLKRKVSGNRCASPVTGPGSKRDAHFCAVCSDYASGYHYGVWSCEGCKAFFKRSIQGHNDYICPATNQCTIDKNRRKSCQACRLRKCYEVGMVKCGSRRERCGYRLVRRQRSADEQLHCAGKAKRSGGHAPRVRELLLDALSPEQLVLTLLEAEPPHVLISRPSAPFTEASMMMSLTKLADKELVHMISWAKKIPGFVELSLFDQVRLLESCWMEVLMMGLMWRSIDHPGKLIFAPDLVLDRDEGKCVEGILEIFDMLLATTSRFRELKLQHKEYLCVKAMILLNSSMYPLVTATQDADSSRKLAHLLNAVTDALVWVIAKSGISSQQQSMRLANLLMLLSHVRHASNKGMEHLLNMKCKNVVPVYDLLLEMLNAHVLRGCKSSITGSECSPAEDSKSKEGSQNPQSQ
Method in brief: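 Homodimerization of ER-beta LBD measured by protein-fragment complementation in HEK293T; 8 h dosing; fixed, Draq5 counterstain; fluorescence intensity gain over DMSO baseline, positive fitting direction; laser scanning cytometry.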

[3] = biological target: Estrogen receptor beta (Homo sapiens) (UniProt Q92731); assay: OT_ER_ERbERb_1440: Odyssey Thera (OT) 24-hour HEK293T Protein-Complementation Assay for Estrogen Receptor-beta/-beta Homodimer (AID 2283380);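 further: scored as signal increase over DMSO baseline for both agonists and antagonists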
Method in brief: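 HEK293T cells stably expressing ER beta LBD (aa 310-547) homodimer fragment-complementation reporter, dosed 24 h. Cells formaldehyde-fixed, Draq5-stained; gain in nuclear (agonist) or nuclear plus cytoplasmic (antagonist) fluorescence versus DMSO read by laser scanning cytometry.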

[4] = biological target: Retinoic acid receptor RXR-alpha (Homo sapiens) (UniProt P19793); assay: OT_NURR1_NURR1RXRa_1440: Odyssey Thera (OT) 24-hour HEK293T Protein Complementation Assay for Nurr1/retinoid X receptor (RXR) (AID 2283386)
Sequence of Retinoic acid receptor RXR-alpha (Homo sapiens) (P19793 whole entry, looked up, the tested form may be a part): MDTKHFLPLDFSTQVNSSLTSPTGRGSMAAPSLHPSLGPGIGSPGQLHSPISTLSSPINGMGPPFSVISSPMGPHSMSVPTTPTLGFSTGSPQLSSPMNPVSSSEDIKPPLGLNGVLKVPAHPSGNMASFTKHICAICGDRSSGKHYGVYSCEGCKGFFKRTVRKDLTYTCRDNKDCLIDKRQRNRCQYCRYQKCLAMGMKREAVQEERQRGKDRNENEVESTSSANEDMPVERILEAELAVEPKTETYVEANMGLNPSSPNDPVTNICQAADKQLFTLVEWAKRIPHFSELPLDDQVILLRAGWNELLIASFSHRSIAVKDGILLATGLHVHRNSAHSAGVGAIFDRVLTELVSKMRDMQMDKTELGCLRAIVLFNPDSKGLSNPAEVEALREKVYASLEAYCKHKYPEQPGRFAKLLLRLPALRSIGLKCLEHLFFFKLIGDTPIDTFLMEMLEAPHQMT
Method in brief: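 Fluorescence PCA read-out; HEK293T; 24 h post-dose; bait/prey fused to reporter fragments; gain-of-signal fit vs DMSO negative control.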

[5] = biological target: Peroxisome proliferator-activated receptor gamma (Homo sapiens) (UniProt P37231); assay: OT_PPARg_PPARgSRC1_0480: Odyssey Thera (OT) 8-hour Protein-Complementation Assay for Peroxisome Proliferator-activated Receptor Gamma / SRC-1 Co-activator (AID 2283387);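 further: nuclear to cytoplasmic split Venus YFP fluorescence ratio reporting PPARg SRC-1 interaction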
Sequence of Peroxisome proliferator-activated receptor gamma (Homo sapiens) (P37231 whole entry, looked up, the tested form may be a part): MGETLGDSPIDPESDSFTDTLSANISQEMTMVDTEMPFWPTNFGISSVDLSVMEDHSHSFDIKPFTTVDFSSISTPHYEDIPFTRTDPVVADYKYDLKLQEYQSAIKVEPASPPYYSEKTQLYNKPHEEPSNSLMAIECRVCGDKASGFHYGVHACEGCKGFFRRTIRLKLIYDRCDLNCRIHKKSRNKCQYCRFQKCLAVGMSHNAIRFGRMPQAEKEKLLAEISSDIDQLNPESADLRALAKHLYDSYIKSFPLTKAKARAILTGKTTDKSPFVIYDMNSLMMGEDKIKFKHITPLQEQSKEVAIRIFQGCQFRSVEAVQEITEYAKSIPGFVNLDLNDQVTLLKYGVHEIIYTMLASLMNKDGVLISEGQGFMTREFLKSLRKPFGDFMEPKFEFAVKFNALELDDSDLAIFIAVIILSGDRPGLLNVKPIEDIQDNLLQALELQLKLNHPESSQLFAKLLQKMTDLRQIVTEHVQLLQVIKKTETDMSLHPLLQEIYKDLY
Method in brief: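 Split-YFP (IFP1/IFP2) PPARg/SRC-1 reporter, HEK293T, 37 °C, 5% CO2; 8 h compound; formaldehyde fix + Draq5; high-content imaging, N/C ratio, ≥350 cells/image, positive direction vs DMSO.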

[6] = biological target: Peroxisome proliferator-activated receptor gamma (Homo sapiens) (UniProt P37231); assay: OT_PPARg_PPARgSRC1_1440: Odyssey Thera (OT) 24-hour Protein-Complementation Assay for Peroxisome Proliferator-activated Receptor Gamma/ SRC-1 Co-activator (AID 2283388);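 further: nuclear to cytoplasmic ratio of reconstituted Venus YFP fluorescence in fixed imaged cells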
Method in brief: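 Cells carrying the PPARg/SRC-1 fragment-complementation reporter receive compound for 24 hours, are fixed and counterstained with Draq5, then imaged. Increased nuclear relative to cytoplasmic YFP fluorescence above DMSO baseline indicates binding activity.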

[7] = ACEA_AR_agonist_AUC_viability: ACEA Biosciences xCELLigence Real-Time Cell Analysis on Androgen Receptor Agonism for Viability (AID 2283775);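 on AC50: viability read 80 hours after compound addition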
Method in brief: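 Viability endpoint from xCELLigence impedance in 22Rv1 prostate cells at 80 h. Eight-point series, 100 uM maximum final.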

[8] = ACEA_AR_antagonist_AUC_viability: ACEA Biosciences xCELLigence Real-Time Cell Analysis on Androgen Receptor Antagonism for Viability (AID 2283776);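 further: 22Rv1 human prostate cancer cells growing on impedance electrode plates; area under impedance growth curve at 80 h after dosing as viability; hits lower the growth signal relative to DMSO meaning cytotoxicity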
Method in brief: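 Viability endpoint from label-free cell-index monitoring: 22Rv1 cultures treated with an eight-point 1:4 dilution series starting at 100 uM final, AUC at 80 h fitted against DMSO.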

[9] = CCTE_Harrill_HTTr_CellCount_MCF7: CCTE's Cell Proliferation Assessment for the High-Throughput Transcriptomics (HTTr) Platform, Harrill Lab (AID 2284012);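 further: count of Hoechst-stained nuclei per well by high-content imaging in MCF-7 cells; cells exposed to compound for six hours; intended direction is loss of nuclei count meaning fewer cells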
Method in brief: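 Readout: Hoechst nuclear count by high-content imaging. MCF-7, 8-point dilution series, 6 h exposure. Bidirectional fit vs DMSO baseline.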

[10] = ATG_ERE_CIS: Attagene CIS-FACTORIAL HepG2 Assay for Estrogen Response Element (ERE) (AID 2282940; active means hit-call score of the fitted dose curve at least 0.9, where 1 is the maximum; inactive means score below 0.9); conditions: HepG2 ERE cis-reporter, Attagene RNA transcript; actives raise or lower the signal
Method in brief: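 Measuring endogenous transcription factor output, the assay doses transfected HepG2 cells for 24 hours and quantifies reporter transcripts by fluorescent RT-PCR and capillary electrophoresis, with DMSO as baseline.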

[11] = biological target: human Retinoic Acid Receptor beta (RARb), RARB (gene 5915) (UniProt P10826); assay: ATG_RARb_TRANS: Attagene TRANS-FACTORIAL HepG2 Assay for human Retinoic Acid Receptor beta (AID 2283004)
Sequence of human Retinoic Acid Receptor beta (RARb), RARB (gene 5915) (P10826 whole entry, looked up, the tested form may be a part): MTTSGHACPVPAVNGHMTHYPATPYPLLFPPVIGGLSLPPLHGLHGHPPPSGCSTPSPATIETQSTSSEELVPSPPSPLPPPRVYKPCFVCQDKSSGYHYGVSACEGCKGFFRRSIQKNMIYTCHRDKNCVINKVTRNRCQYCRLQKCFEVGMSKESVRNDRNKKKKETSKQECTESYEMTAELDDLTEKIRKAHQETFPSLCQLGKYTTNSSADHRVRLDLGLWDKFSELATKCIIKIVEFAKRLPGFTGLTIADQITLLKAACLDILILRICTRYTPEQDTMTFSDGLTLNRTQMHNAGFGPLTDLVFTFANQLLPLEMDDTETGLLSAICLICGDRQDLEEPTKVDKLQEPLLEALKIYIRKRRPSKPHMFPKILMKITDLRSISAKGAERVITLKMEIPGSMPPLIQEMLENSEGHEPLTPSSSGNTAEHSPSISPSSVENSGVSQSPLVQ
Method in brief: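 Fluorescent capillary-electrophoresis detection of GAL4-UAS reporter mRNA defines the endpoint, with induction over DMSO-treated wells scored as activity. Transiently transfected human hepatoma HepG2 cells expressing exogenous NR–Gal4 proteins are exposed to test chemicals for 24 h.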

[12] = biological target: Nuclear receptor subfamily 4 group A member 2 (Homo sapiens) (UniProt P43354); assay: ATG_NURR1_TRANS: Attagene TRANS-FACTORIAL HepG2 Assay for human Nuclear Receptor Related Protein 1 (NURR1) (AID 2282985); conditions: HepG2 Attagene TRANS reporter, mRNA readout
Sequence of Nuclear receptor subfamily 4 group A member 2 (Homo sapiens) (P43354 whole entry, looked up, the tested form may be a part): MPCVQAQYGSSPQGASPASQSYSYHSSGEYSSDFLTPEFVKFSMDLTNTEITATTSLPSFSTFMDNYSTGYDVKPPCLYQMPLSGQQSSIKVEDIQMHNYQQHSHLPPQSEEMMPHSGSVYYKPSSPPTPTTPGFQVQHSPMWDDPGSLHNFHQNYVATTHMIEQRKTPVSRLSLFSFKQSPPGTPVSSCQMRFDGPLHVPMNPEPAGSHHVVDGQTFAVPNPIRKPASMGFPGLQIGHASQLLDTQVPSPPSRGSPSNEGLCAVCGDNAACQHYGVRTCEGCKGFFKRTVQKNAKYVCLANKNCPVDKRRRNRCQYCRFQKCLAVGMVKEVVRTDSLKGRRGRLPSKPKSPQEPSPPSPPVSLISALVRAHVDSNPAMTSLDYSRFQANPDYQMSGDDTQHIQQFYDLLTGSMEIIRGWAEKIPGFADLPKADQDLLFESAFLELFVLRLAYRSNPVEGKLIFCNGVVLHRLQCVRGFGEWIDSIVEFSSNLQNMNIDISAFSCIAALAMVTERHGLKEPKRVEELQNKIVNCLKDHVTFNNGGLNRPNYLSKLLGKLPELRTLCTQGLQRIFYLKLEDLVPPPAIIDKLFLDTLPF
Method in brief: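 Read-out: reporter mRNA induction by RT-PCR plus capillary electrophoresis with fluorescence detection, after 24 h dosing of transfected HepG2 cells. Exogenous NR-Gal4 chimera activity drives GAL4-UAS reporter; activity fitted upward versus DMSO.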

[13] = biological target: Steroid hormone receptor ERR1 (Homo sapiens) (UniProt P11474); assay: ATG_ERRa_TRANS: Attagene TRANS-FACTORIAL HepG2 Assay for human Estrogen-Related Receptor alpha (ERRa) (AID 2282971); conditions: HepG2 Attagene TRANS reporter, ERRa transactivation
Sequence of Steroid hormone receptor ERR1 (Homo sapiens) (P11474 whole entry, looked up, the tested form may be a part): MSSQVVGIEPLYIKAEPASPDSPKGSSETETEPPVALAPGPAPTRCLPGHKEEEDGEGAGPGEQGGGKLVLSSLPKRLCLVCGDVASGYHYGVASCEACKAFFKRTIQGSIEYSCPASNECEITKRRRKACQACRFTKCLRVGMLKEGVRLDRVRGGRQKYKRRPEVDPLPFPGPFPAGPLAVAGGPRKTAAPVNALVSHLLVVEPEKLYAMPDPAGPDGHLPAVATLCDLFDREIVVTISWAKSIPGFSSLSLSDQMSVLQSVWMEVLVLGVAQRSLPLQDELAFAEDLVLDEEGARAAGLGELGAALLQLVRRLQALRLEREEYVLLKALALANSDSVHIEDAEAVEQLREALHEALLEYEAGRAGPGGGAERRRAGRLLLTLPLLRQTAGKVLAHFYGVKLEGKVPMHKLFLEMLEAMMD
Method in brief: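 Signal gain relative to DMSO for an ERRa-Gal4 chimeric receptor, read as reporter mRNA by RT-PCR/capillary electrophoresis. Human HepG2 liver cells, transient multiplex reporter transfection, 24 h chemical exposure.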

[14] = read-out: Pselectin, SELP (gene 6403); assay: BSK_4H_Pselectin: BioMAP Diversity Plus: 4H Assay for Pselectin Biomarker Activity (AID 2283026; active means hit-call score of the fitted dose curve at least 0.9, where 1 is the maximum; inactive means score below 0.9); conditions: primary human endothelial cells (HUVEC); actives raise or lower the signal
Method in brief: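 HUVEC, 24 h chemical exposure; P-selectin read by ELISA. Bidirectional curve fit vs DMSO baseline; gain or loss of signal scored.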

[15] = read-out: Macrophage colony-stimulating factor (MCSF), CSF1 (gene 1435); assay: BSK_CASM3C_MCSF: BioMAP Diversity Plus: CASM3C Assay for Macrophage colony-stimulating factor (MCSF) Biomarker Activity (AID 2283044; active means hit-call score of the fitted dose curve at least 0.9, where 1 is the maximum; inactive means score below 0.9;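 further: M-CSF protein amount quantified by ELISA after 24 h exposure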); conditions: primary human coronary artery smooth muscle cells; actives raise or lower the signal
[16] = read-out: Low-density lipoprotein receptor (LDLR), LDLR (gene 3949); assay: BSK_CASM3C_LDLR: BioMAP Diversity Plus: CASM3C Assay for Low-density lipoprotein receptor (LDLR) Biomarker Activity (AID 2283045; active means hit-call score of the fitted dose curve at least 0.9, where 1 is the maximum; inactive means score below 0.9;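 further: LDLR protein level on the cell surface quantified by ELISA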); conditions: primary human coronary artery smooth muscle cells; actives raise or lower the signal
[17] = read-out: serum amyloid A (SAA), SAA1 (gene 6288); assay: BSK_CASM3C_SAA: BioMAP Diversity Plus: CASM3C Assay for serum amyloid A (SAA) Biomarker Activity (AID 2283049; active means hit-call score of the fitted dose curve at least 0.9, where 1 is the maximum; inactive means score below 0.9;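 further: SAA protein level quantified by ELISA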); conditions: primary human coronary artery smooth muscle cells; actives raise or lower the signal
[18] = read-out: Interferon-gamma inducible Protein 10 (IP10), CXCL10 (gene 3627); assay: BSK_hDFCGF_IP10: BioMAP Diversity Plus: hDFCGF Assay for Interferon-gamma inducible Protein 10 (IP10) Biomarker Activity (AID 2283053; active means hit-call score of the fitted dose curve at least 0.9, where 1 is the maximum; inactive means score below 0.9); conditions: primary human foreskin fibroblasts; actives raise or lower the signal
Method in brief: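 ELISA read-out of IP-10 (CXCL10) from primary human skin fibroblasts, 24 h after compound addition. Gain or loss of signal versus DMSO baseline, bidirectional curve fitting.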

[19] = read-out: Vascular cell adhesion molecule 1 (VCAM1), VCAM1 (gene 7412); assay: BSK_CASM3C_VCAM1: BioMAP Diversity Plus: CASM3C Assay for Vascular cell adhesion molecule 1 (VCAM1) Biomarker Activity (AID 2283055; active means hit-call score of the fitted dose curve at least 0.9, where 1 is the maximum; inactive means score below 0.9;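 further: VCAM-1 protein level quantified by ELISA on the cells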); conditions: primary human coronary artery smooth muscle cells; actives raise or lower the signal
[20] = read-out: Monokine induced gamma interferon (MIG), CXCL9 (gene 4283); assay: BSK_hDFCGF_MIG: BioMAP Diversity Plus: hDFCGF Assay for Monokine induced gamma interferon (MIG) Biomarker Activity (AID 2283063; active means hit-call score of the fitted dose curve at least 0.9, where 1 is the maximum; inactive means score below 0.9); conditions: primary human foreskin fibroblasts; actives raise or lower the signal
Method in brief: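 Endpoint derived by bidirectional fitting relative to DMSO; MIG quantified via ELISA in primary human foreskin fibroblasts harvested 24 h after dosing.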

Measured: AC50

Cc1cc(O)cc(C)c1Cl
inactive: [1] | [4] | [5] | [6] | [9]
active: [2] 25 µM | [3] 31.6 µM | [7] 3.98 µM | [8] 8.88 µM

CCCOCCC
inactive: [10] | [11] | [1]

CCCC(=O)OC
inactive: [10]

CCCCOC(=O)COc1ccc(Cl)cc1Cl
inactive: [4] | [5] | [6] | [7] | [8]

CC(C)=CCOC(=O)c1ccccc1
inactive: [12]

COC(=O)[C@]1(C)CCC[C@@]2(C)[C@H]1CC=C1C=C(C(C)C)CC[C@@H]12
active: [7] 0.333 µM
inactive: [1] | [2] | [3] | [4]

Cc1ccnc(N)c1
inactive: [11] | [9]

CCOc1ccc2c(c1)C(C)CC(C)(C)N2 (centres undefined)
inactive: [12]

C=C(C)C(=O)OCCCCCC
inactive: [10]

[O-][n+]1ccc(Cl)cc1
inactive: [11]

CCCCCCC1CCC(=O)O1 (centres undefined)
inactive: [10] | [13] | [11] | [1] | [3] | [5] | [6] | [7] | [8]

O=C1CCCCCCCCCCCCCC1
inactive: [10]

Sc1nc2ccccc2s1
active: [19] 0.016 µM
not listed: [1] | [4] | [7] | [9] | [10] | [11] | [12] | [13]
inactive: all other assays above

C=CC(C)(CCC=C(C)C)OC(=O)c1ccccc1 (centres undefined)
inactive: [12]

CCc1cc(C(N)=S)ccn1
inactive: [9]

O=C(c1ccccc1)c1ccccc1O
inactive: [13] | [3] | [5] | [6] | [7] | [8]
active: [2] 50 µM

CCOC(=O)CC(=O)OCC
inactive: [1] | [4] | [7]

C=CCOC(=O)C(=C)C
inactive: [13] | [1]

C/C=C(\C)C(=O)OCC/C=C\CC
inactive: [11]

NC(N)=Nc1nc(CSCCC(N)=NS(N)(=O)=O)cs1
active: [10] 26.1 µM
inactive: [13] | [9]

Nc1nnc(-c2ccc([N+](=O)[O-])o2)o1
inactive: [10]

Cc1cc(-n2nc3ccc(Cl)cc3n2)c(O)c(C(C)(C)C)c1
inactive: [11] | [14] | [15] | [16] | [17] | [18] | [19] | [20]

CCCCNC(N)=O
inactive: [13]

O=C(Oc1ccccc1)c1ccccc1
inactive: [11] | [1] | [2] | [3] | [4] | [5] | [6] | [7] | [8] | [9]

CCCCC(CC)COC(=O)CS (centres undefined)
active: [4] 16 µM
inactive: [13] | [12]

CC(C)CC(=O)CC(C)CC(C)C (centres undefined)
active: [14] 30.1 µM | [15] 34.6 µM | [19] 37.2 µM
inactive: [16] | [17] | [18] | [20]
